Experimental data published in PubChem BioAssay (NCATS).
Several values for one entry are separate records, joined by “and”; a condition that tells them apart may be missing. Equal entries are not always repeated. A number with no mark means an inactive call. Records with an inconclusive call do not appear. Activity calls are given as the source filed them. Unless noted, the call rests on the fitted dose curve; in most records, active means well fitted curve in either direction with a large enough effect (not every such curve was filed as active); inconclusive means small, poorly fitted or top-dose-only effect, or another doubt; inactive means flat fitted curve, though single readings scatter.

Columns and labels:
[1] = AP1 Signaling Pathway (AID 357); settings: ME-180 AP-1-bla reporter, EGF-induced, beta-lactamase ratio, 5 h;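 further: ME-180 reporter cells stimulated with EGF at its EC50 level; on the % scale 0 is the no-effect control and ±100 the full control effect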
Outline: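 Modulation of EGF-driven AP-1 transcription was assessed with a beta-lactamase reporter in ME-180 cells. Compound and EC50 EGF were co-incubated 5 hours at 37 °C before 2.5-hour CCF4 loading at room temperature and dual-emission reading.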

[2] = NFAT Signaling Pathway (AID 444); settings: Jurkat NFAT-bla M1, carbachol, beta-lactamase ratio, 5 h; at 38 µM (top of the series) unless noted;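 further: carbachol stimulus at about its EC50 of 1 µM final; on the % scale 0 is the no-effect control and ±100 the full control effect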
Outline: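 Jurkat cells carrying an NFAT-driven β-lactamase reporter and co-transfected muscarinic M1 receptor were treated with compound plus carbachol (1 uM final, an EC50 level) for 5 h at 37 °C. CCF4 loading followed for 1 h at RT; 460/530 nm ratio gave %activity.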

[3] = Stat Signaling Pathway (AID 446); settings: ME-180 (cervical carcinoma) SIE beta-lactamase reporter, IL-6 stimulated, 5 h;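 further: ME-180 cervical cancer cells given 40 pM IL-6 alongside compound; SIE-controlled beta-lactamase reporter measured as 460/530 nm FRET emission ratio; on the % scale 0 is the no-effect control and ±100 the full control effect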
Outline: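 Overnight-plated ME-180 cells bearing a STAT Inducible Element beta-lactamase reporter; 5 h co-exposure to compound and 40 pM IL-6; values normalized to 300 pM IL-6 and 125 nM JAK inhibitor controls.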

[4] = target: Glucocorticoid receptor (Homo sapiens) (UniProt P04150); assay: GR-GFP Redistribution (AID 450;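 active means compounds whose dose series gives a full or clear partial fitted curve of increased nuclear translocation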; further: potency means the concentration at half of the fitted maximal effect); settings: U2OS GR-GFP nuclear translocation, laser cytometry, 2 h
[5] = target: Glucocorticoid receptor (Homo sapiens) (UniProt P04150); assay: GR-EFC Redistribution (AID 451; calls by dose curve; further: potency means the concentration at half of the fitted maximal effect); settings: CHO-K1 GR-EFC translocation, beta-gal luminescence, 2 h
Outline: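 CHO-K1 cells stably expressing nuclear-localized β-gal enzyme acceptor and GR fused C-terminally to the enzyme donor fragment; ligand-driven nuclear translocation restores β-gal by complementation. Compounds titrated up to 46 uM final, 2 h at 37 °C; luminescence read.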

[6] = target: Mitogen-activated protein kinase 10 (Mus musculus) (UniProt Q61831); assay: JNK3 AlphaScreen Assay (AID 530); settings: JNK3 lysate, c-Jun phosphorylation; series mostly up to 57.1 µM;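 further: kinase came from lysate of stimulated human HepG2 cells; signal reports phosphorylation of biotinylated GST-cJun 1-79 at Ser73 with 10 µM ATP; on the % scale 0 is the no-effect control and ±100 the full control effect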
Outline: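 Biotinylated GST-cJun(1-79) served as substrate for JNK3 in HepG2 lysates stimulated with IL-1beta and TNF-alpha. ATP was 10 uM final, pH 7.6. Ser73 phosphorylation was quantified by AlphaScreen (680 nm excitation).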

[7] = target: Cytochrome P450 1A2 (Homo sapiens) (UniProt P05177); assay: p450-cyp1a2 (AID 410; calls by dose curve; further: potency means the concentration at half of the fitted maximal effect;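 on activity change, negative = inhibition: -100% = full effect of reference inhibitor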); settings: recombinant CYP1A2, luciferin-ME demethylation, luminescence; series mostly up to 57 µM
Outline: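 Read-out is luminescence from luciferin produced by CYP1A2 demethylation of Luciferin-ME (100uM, at Km). Detection reagent stopped the 60 min NADPH-dependent reaction; signals were normalized to 57 uM furafylline.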

[8] = Cell Viability - Jurkat (AID 426;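 active means dose-dependent loss of cell ATP signal giving a full or clear fitted curve, ranked by lower potency value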;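 further: potency means the concentration at half of the fitted maximal effect; cells exposed to compound for 40 hours at 37 °C before ATP read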); settings: qHTS
Outline: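 Cytotoxicity was scored as loss of cellular ATP, measured by luciferase-based luminescence, in Jurkat clone E6-1 cells after 40 h compound treatment; tamoxifen and doxorubicin served as positive controls.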

[9] = Cell Viability - Hek293 (AID 427;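 active means compounds whose dose-response curve shows a full or clear partial loss of cell viability, called from curve shape rather than a numeric limit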;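 further: potency means the concentration at half of the fitted maximal effect; cells exposed to compound for 40 hours at 37 °C before reading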); settings: qHTS
Outline: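 AC50 values derive from Hill-modelled concentration-response of ATP-based luminescence, normalized between DMSO-only and 100 uM tamoxifen controls. Cells were exposed in complete culture medium for 40 hr at 37 °C before detection.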

[10] = Cell Viability - HepG2 (AID 433; calls by dose curve;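 further: potency means the concentration at half of the fitted maximal effect; potency for ATP loss meaning cytotoxicity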); settings: qHTS
Outline: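 Read-out is luciferase-based quantitation of cellular ATP as a measure of viable HepG2 cells after 40 h treatment at 37 °C. Signal decrease is scaled between DMSO-only and 100 uM tamoxifen controls, with AC50 fitted by the Hill equation.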

[11] = Cell Viability - MRC5 (AID 434; calls by dose curve;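 further: potency means the concentration at half of the fitted maximal effect; cells exposed to compound for 40 hours at 37 °C; potency reflects cytotoxicity seen as loss of intracellular ATP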); settings: MRC5 lung fibroblast viability, qHTS
Outline: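 Decrease in intracellular ATP, quantified by luciferase light output, reflects compound toxicity toward MRC5 cells exposed for 40 hr in complete culture medium. Concentration-response curves, scaled between DMSO and 100 uM tamoxifen, gave AC50 values.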

[12] = Cell Viability - SK-N-SH (AID 435; calls by dose curve;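 further: potency means the concentration at half of the fitted maximal effect; compound exposure lasted 40 h at 37 °C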); settings: SK-N-SH neuroblastoma cell viability qHTS
Outline: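 Luminescent ATP signal served as the viability read-out after 40 hours of compound treatment of human neuroblastoma SK-N-SH cells. Concentration-response data, scaled between DMSO and 100 uM tamoxifen, gave AC50 values by standard Hill modeling.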

[13] = Cell Viability - H-4-II-E (AID 543; active means well fitted cell-killing curve with a large enough effect; further: potency means the concentration at half of the fitted maximal effect; nearly all actives have a fitted effect of over 35% in size); settings: H-4-II-E rat hepatoma viability; series mostly up to 92.2 µM
Outline: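 AC50 from Hill-modelled qHTS concentration-response curves. H-4-II-E rat hepatoma cells in complete medium, 40 hr exposure at 37 °C, viability by CellTiter-Glo ATP luminescence.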

[14] = Cell Viability - SH-SY5Y (AID 544; active means well fitted cell-killing curve with a large enough effect; further: potency means the concentration at half of the fitted maximal effect; nearly all actives have a fitted effect of over 55% in size); settings: SH-SY5Y neuroblastoma cell viability; viability change, negative = cytotoxic: at 92.2 µM (top of the series)
Outline: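 Quantitative HTS in SH-SY5Y neuroblastoma cells, 40 hr treatment at 37 °C, ATP content by luciferase luminescence; AC50 from Hill fits.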

Glucocorticoid receptor (Homo sapiens), sequence (P04150 whole entry, looked up, the tested form may be a part): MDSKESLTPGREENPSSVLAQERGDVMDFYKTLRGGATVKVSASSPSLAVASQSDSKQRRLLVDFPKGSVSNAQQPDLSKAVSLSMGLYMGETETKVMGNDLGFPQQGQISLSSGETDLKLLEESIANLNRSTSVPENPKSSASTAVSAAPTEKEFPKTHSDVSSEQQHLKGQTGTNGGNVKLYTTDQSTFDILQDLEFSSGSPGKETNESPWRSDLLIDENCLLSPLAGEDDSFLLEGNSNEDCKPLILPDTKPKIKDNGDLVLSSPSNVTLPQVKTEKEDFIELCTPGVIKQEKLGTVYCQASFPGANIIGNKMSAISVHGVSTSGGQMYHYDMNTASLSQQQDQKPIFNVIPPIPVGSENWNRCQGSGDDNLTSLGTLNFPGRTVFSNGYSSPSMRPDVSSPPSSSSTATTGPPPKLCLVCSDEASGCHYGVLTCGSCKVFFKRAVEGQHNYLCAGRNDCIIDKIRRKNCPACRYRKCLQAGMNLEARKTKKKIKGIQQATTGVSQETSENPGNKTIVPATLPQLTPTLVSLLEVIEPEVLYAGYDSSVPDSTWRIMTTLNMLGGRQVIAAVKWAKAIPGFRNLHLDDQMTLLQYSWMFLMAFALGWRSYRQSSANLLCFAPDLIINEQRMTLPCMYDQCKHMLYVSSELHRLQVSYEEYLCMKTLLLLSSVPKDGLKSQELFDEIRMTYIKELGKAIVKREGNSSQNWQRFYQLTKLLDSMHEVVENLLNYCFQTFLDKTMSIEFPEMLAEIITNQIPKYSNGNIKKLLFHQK
Cytochrome P450 1A2 (Homo sapiens), sequence (P05177 whole entry, looked up): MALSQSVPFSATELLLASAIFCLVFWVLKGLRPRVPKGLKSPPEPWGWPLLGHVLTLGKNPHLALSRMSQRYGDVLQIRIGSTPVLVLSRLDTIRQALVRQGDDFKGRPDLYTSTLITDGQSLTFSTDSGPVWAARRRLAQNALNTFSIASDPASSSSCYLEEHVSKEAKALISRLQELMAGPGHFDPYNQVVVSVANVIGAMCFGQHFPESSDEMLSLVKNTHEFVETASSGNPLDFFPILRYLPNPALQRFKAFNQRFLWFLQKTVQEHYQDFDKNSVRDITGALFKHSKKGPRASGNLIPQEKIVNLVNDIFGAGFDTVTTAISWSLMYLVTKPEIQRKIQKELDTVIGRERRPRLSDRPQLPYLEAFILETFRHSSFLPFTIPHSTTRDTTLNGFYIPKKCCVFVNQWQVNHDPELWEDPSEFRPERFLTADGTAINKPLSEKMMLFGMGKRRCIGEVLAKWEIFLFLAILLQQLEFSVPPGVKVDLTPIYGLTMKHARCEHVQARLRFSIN

## CN1CCc2ccccc2Cc2[nH]c3ccccc3c2CC1
[1]; at 38 µM (top of the series)
  activity change, negative = inhibition: 8.89%
[2]
  activity change, negative = inhibition: -7.31%
[3]; at 38 µM (top of the series)
  activity, negative = inhibition: -13.2%
[4]
  Potency: > 46 µM
[5]
  Potency: > 46 µM
[6]
  Potency: inactive

## CCCN(CC1CC1)c1nc(C)nc(Nc2c(Cl)cc(Cl)cc2Cl)c1Cl
[1]; at 38 µM (top of the series)
  activity change, negative = inhibition: 18.7%
[7]
  Potency: inactive
[3]; at 38 µM (top of the series)
  activity, negative = inhibition: -12.8%
[4]
  Potency: > 46 µM
[5]
  Potency: > 46 µM

## COc1cc(/C=C/C(=O)CC(=O)/C=C/c2ccc(O)c(OC)c2)ccc1O
[1]; at 17.2 µM (top of the series)
  activity change, negative = inhibition: 22.5%
[8]
  Potency: 28.2 µM (active)
[9]
  Potency: 42.7 µM (active)
[10]
  Potency: > 92 µM
[11]
  Potency: 45.2 µM (active)
[12]
  Potency: 22.9 µM (active)
[3]; at 17.2 µM (top of the series)
  activity, negative = inhibition: -22.7%
[4]
  Potency: > 20.6 µM
[6]
  Potency: inactive
[13]
  Potency: 31.6 µM (active)
[14]
  Potency: 31.6 µM (active)

## Cc1ccc(O)c(N=Nc2ccccc2)n1
[1]; at 38 µM (top of the series)
  activity change, negative = inhibition: 17.2%
[7]
  Potency: 794 nM (active) and 158 nM (active)
[2]
  activity change, negative = inhibition: -10.8%
[3]; at 38 µM (top of the series)
  activity, negative = inhibition: -4.23%
[4]
  Potency: > 46 µM
[6]
  Potency: inactive

## CCCCN1CCC(n2c(=O)[nH]c3ccccc32)CC1
[1]; at 38 µM (top of the series)
  activity change, negative = inhibition: -4.94%
[7]
  Potency: inactive
[2]
  activity change, negative = inhibition: 4.7%
[4]
  Potency: > 46 µM

## Cc1c(N)c(=O)n(-c2ccccc2)n1C
[1]; at 17.2 µM (top of the series)
  activity change, negative = inhibition: 7.65%
[2]
  activity change, negative = inhibition: -9.93% [at 17.2 µM]
[3]; at 17.2 µM (top of the series)
  activity, negative = inhibition: 3.23%
[4]
  Potency: > 20.6 µM
[5]
  Potency: > 20.6 µM
[6]
  Potency: inactive

## Cc1ccc(C(=O)c2ccc(CC(=O)O)n2C)cc1
[1]; at 17.2 µM (top of the series)
  activity change, negative = inhibition: 6.83%
[7]
  Potency: inactive
[2]
  activity change, negative = inhibition: -1.3% [at 17.2 µM]
[3]; at 17.2 µM (top of the series)
  activity, negative = inhibition: -8.7%
[6]
  Potency: inactive

## OC[C@H]1O[C@@H](n2cnc3c(Nc4ccccc4)ncnc32)[C@H](O)[C@@H]1O
[1]; at 17.2 µM (top of the series)
  activity change, negative = inhibition: 0.891%
[2]
  activity change, negative = inhibition: 4.47% [at 17.2 µM]
[3]; at 17.2 µM (top of the series)
  activity, negative = inhibition: 17.7%
[4]
  Potency: > 20.6 µM

## COc1ccc(/C=C/C(=O)Nc2ccccc2C(=O)O)cc1OC
[1]; at 17.2 µM (top of the series)
  activity change, negative = inhibition: -28.6%
[2]
  activity change, negative = inhibition: 22.7% [at 17.2 µM]
[3]; at 17.2 µM (top of the series)
  activity, negative = inhibition: -24.7%
[4]
  Potency: > 20.6 µM

## Nc1nc(Cl)nc2c1ncn2[C@@H]1O[C@H](CO)[C@@H](O)[C@H]1O
[1]; at 17.2 µM (top of the series)
  activity change, negative = inhibition: 0.568%
[2]
  activity change, negative = inhibition: 22.4% [at 17.2 µM]
[3]; at 17.2 µM (top of the series)
  activity, negative = inhibition: 24.3%
[4]
  Potency: > 20.6 µM

## O=C(O)Cc1ccc(-c2ccccc2)cc1
[1]; at 17.2 µM (top of the series)
  activity change, negative = inhibition: 3.75% and 6.11%
[2]
  activity change, negative = inhibition: -2.29% [at 17.2 µM] and -12.1% [at 17.2 µM]
[3]; at 17.2 µM (top of the series)
  activity, negative = inhibition: -10.3% and 7.71%
[4]
  Potency: > 20.6 µM
[5]
  Potency: > 20.6 µM
[6]
  Potency: inactive
